Consider 40 compounds from PubChem BioAssay (Tox21).

Values joined by “and” are separate entries in the source; they are usually repeats but may differ in a detail not shown here. Equal values may be shown once. Inconclusive results are not listed. The source holds several records for some structures; these can differ, active in one and inactive in another. Active and inactive are the calls of the source. Unless noted, the call rests on the fitted dose curve; in most records, active means well fitted curve in the direction sought with a large enough effect in the repeat runs; inconclusive means weak or mixed curves; inactive means no such curve, though single readings can be large; an effect the other way counts as inactive or inconclusive.

For test [1], the target named is Retinoic acid receptor RXR-alpha (Homo sapiens) (UniProt P19793). As to the kind of experiment: qHTS assay to identify small molecule agonists of the RXR signaling pathway (AID 1159527; calls by dose curve; further: nearly all actives have a fitted effect of over 35% in size). The essentials:
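GeneBLAzer RXR-alpha-UAS-bla HEK 293T cells in medium with 2% charcoal-stripped FBS, pre-incubated 5 hr at 37 C, then exposed to compounds 16 hr. Beta-lactamase reporter read by FRET substrate, 2 hr room temperature, 460/530 nm emission.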

A short description of test [2]: qHTS assay to identify small molecule agonists of the RXR signaling pathway - cell viability counter screen (AID 1159529). Further: nearly all actives have a fitted effect of over 50% in size. Further: potency means the concentration at half of the fitted maximal effect. On activity change, negative = cytotoxicity: series mostly up to about 77 µM. The essentials:
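RXR-alpha-UAS-bla HEK 293T cells in medium with 2% charcoal-stripped FBS were preincubated 5 hr, then exposed to compounds for 16 hr at 37 C. Viability was read as CellTiter-Glo luminescence after 30 min at room temperature.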

Test [3] in a line: qHTS assay to identify small molecule antagonists of the retinoid acid receptor (RAR) signaling pathway - cell viability counter screen (AID 1159551). Further: nearly all actives have a fitted effect of over 35% in size. Further: potency means the concentration at half of the fitted maximal effect. The essentials:
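Viability of C3RL4 cells is quantified from ATP by luminescence after 6 h treatment at 37 C with compounds and 1 uM retinol.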

The nature of test [4]: qHTS assay to identify small molecule antagonists of the retinoic acid receptor (RAR) signaling pathway (AID 1159552; further: nearly all actives have a fitted effect of over 50% in size; further: potency means the concentration at half of the fitted maximal effect). An outline of the steps:
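RARE-luc C3RL4 cells; cpds + 1 uM (final) retinol, 6 hr, 37 C/5% CO2; luciferase reagent, 30 min RT, luminescence readout. Inhibitors of retinol-driven signal scored.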

Test [5] can be described thus: qHTS assay to identify small molecule agonists of the retinoic acid receptor (RAR) signaling pathway (AID 1159553). An outline of the steps: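 Compounds dissolved in DMSO were pinned onto C3RL4 cells seeded the previous day, and plates were held 6 hr at 37 C. RARE-driven luciferase output was then read by luminescence.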
On the % scale 0 is the no-effect control and ±100 the full control effect.

Retinoic acid receptor RXR-alpha (Homo sapiens), sequence (P19793 whole entry, looked up): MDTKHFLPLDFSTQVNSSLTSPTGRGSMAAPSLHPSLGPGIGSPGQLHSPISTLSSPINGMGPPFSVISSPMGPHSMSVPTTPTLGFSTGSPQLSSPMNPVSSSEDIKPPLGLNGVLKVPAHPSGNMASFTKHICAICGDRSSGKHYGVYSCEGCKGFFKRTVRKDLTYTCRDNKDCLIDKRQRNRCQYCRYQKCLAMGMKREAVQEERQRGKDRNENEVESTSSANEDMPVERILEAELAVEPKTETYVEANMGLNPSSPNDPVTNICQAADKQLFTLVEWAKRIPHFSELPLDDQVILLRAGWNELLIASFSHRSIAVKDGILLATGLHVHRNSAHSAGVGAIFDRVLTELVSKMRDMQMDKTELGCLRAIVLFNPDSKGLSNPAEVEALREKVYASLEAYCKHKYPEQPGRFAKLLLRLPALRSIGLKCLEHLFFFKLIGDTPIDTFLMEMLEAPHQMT

As for `O=C/C=C/c1ccco1`, the Potency result in test [1], in test [2], in test [3], in test [4] and in test [5] was “inactive” each time.

For the compound `ClCC1CO1` (stereo not given), the Potency entry in test [1], in test [2], in test [3], in test [4] and in test [5] was “inactive” throughout.

As for `CC(=O)OCC1=C(C(=O)O)N2C(=O)[C@@H](N)[C@H]2SC1`, in test [1], the activation is -0.797% [at 15.8 µM] (inactive). The results for the activity change, negative = cytotoxicity in test [2] and in test [3] were -9.25% [at 15.8 µM] (inactive) and 0.328% [at 19 µM] (inactive), respectively. For the same compound, the activity, negative = inhibition in test [4] is -17.1% [at 19 µM] (inactive). Besides, the Potency result in test [5] is “inactive”.

`CCN1CCCC1CNC(=O)C(O)(c1ccccc1)c1ccccc1` (stereo not given): the Potency result in test [1], in test [2], in test [3], in test [4] and in test [5] was “inactive” throughout.

For the compound `C=CC=O`, the Potency entry in test [1], in test [2], in test [3], in test [4] and in test [5] was “inactive” throughout.

`NC(=O)CS(=O)C(c1ccccc1)c1ccccc1` (stereo not given): the Potency result in test [1], in test [2], in test [3], in test [4] and in test [5] was “inactive” in each case.

With `OCC(Cl)CCl` (stereo not given), the Potency entry in test [1], in test [2], in test [3], in test [4] and in test [5] was “inactive” each time.

`C=C(Cl)CCl`: the Potency entry in test [1], in test [2], in test [3], in test [4] and in test [5] was “inactive” throughout.

In the case of `[P]#[In]`, the Potency entry in test [1], in test [2], in test [3], in test [4] and in test [5] was “inactive” each time.

Consider `COC(=O)[C@@H](N)CCCN/C(N)=N/[N+](=O)[O-]`, for which the Potency result in test [1], in test [2], in test [3], in test [4] and in test [5] was “inactive” each time.

In the case of `O=S1(=O)OCCO1`, the Potency result in test [1], in test [2], in test [3], in test [4] and in test [5] was “inactive” throughout.

`NCCOS(=O)(=O)O`: the Potency result in test [1], in test [2], in test [3], in test [4] and in test [5] was “inactive” in each case.

Turning to `COc1ccc2c(C(=O)c3ccc(Cl)cc3)c(C)n(CC(=O)O)c2c1`, the Potency entry in test [1], in test [2], in test [3], in test [4] and in test [5] was “inactive” each time.

Consider `CCCC(C)C1(CC)C(=O)N=C(S)NC1=O` (stereo not given), for which the Potency entry in test [1], in test [2], in test [3], in test [4] and in test [5] was “inactive” each time.

Take `O=[N+]([O-])c1cccc(CCl)c1`: the Potency result in test [1], in test [2], in test [3], in test [4] and in test [5] was “inactive” throughout.

With `Cc1ccc2c(c1)C1CN(C)CCC1N2` (stereo not given), the activation in test [1] is -0.325% [at 15.8 µM] (inactive). In addition, the results for the activity change, negative = cytotoxicity in test [2] and in test [3] were -17.4% [at 15.8 µM] (inactive) and 2.36% [at 19 µM] (inactive), respectively. For the same compound, in test [4], the activity, negative = inhibition is -12.3% [at 19 µM] (inactive). In addition, the Potency entry in test [5] is “inactive”.

For `CN(C)CCN(C)C`, the Potency result in test [1], in test [2], in test [3], in test [4] and in test [5] was “inactive” in each case.

In the case of `CCNP(=S)(OC)O/C(C)=C/C(=O)OC(C)C` (stereo not given), the Potency result in test [1], in test [2], in test [3], in test [4] and in test [5] was “inactive” in each case.

As for `O=C(CCl)NCO`, the Potency result in test [1], in test [2], in test [3], in test [4] and in test [5] was “inactive” in each case.

Regarding `CC(C)(N)Cc1ccccc1Cl`, the Potency result in test [1], in test [2], in test [3], in test [4] and in test [5] was “inactive” in each case.

Regarding `CCN[C@@H](C)Cc1cccc(C(F)(F)F)c1`, the Potency result in test [1], in test [2], in test [3], in test [4] and in test [5] was “inactive” throughout.

Take `COc1ccc(CN2CCNCC2)c(OC)c1OC`: the Potency result in test [1], in test [2], in test [3], in test [4] and in test [5] was “inactive” throughout.

As to `CCC1(c2ccccc2)CCC(=O)NC1=O` (stereo not given), the Potency result in test [1], in test [2], in test [3], in test [4] and in test [5] was “inactive” each time.

`N[C@@H](Cc1ccc(Oc2cc(I)c(O)c(I)c2)c(I)c1)C(=O)O`: the Potency entry in test [1], in test [2], in test [3], in test [4] and in test [5] was “inactive” throughout.

With `COc1cccc(C=O)c1`, the Potency result in test [1], in test [2], in test [3], in test [4] and in test [5] was “inactive” in each case.

`CCOP(=S)(OCC)SCCl`: the Potency result in test [1], in test [2], in test [3], in test [4] and in test [5] was “inactive” in each case.

On to `C=CCN1CC[C@]23CCCC[C@H]2[C@H]1Cc1ccc(O)cc13`, for which the Potency entry in test [1], in test [2], in test [3], in test [4] and in test [5] was “inactive” throughout.

As to `O=C(Cl)/C=C/C(=O)Cl`, the Potency result in test [1], in test [2], in test [3], in test [4] and in test [5] was “inactive” in each case.

Regarding `CCCCCCCC(=O)Cl`, the Potency entry in test [1], in test [2], in test [3], in test [4] and in test [5] was “inactive” in each case.

For the compound `O=c1[nH]c2ccccc2n1C1CCNCC1`, the Potency result in test [1], in test [2], in test [3], in test [4] and in test [5] was “inactive” throughout.

In the case of `Clc1cc2c(cc1Cl)Oc1cc(Cl)c(Cl)cc1O2`, the activation in test [1] was 5.21% [at 0.29 µM] (inactive); in test [5] it was -1.63% [at 0.338 µM] (inactive). Further, the figures for the activity change, negative = cytotoxicity in test [2] and in test [3] were -1.01% [at 0.29 µM] (inactive) and 3.92% [at 0.349 µM] (inactive), respectively. The activity, negative = inhibition in test [4] is -3.48% [at 0.349 µM] (inactive).

In the case of `ClCCN1CCCC1`, the Potency result in test [1], in test [2], in test [3], in test [4] and in test [5] was “inactive” in each case.

On to `O=P(O)(O)c1ccccc1`, for which the Potency entry in test [1], in test [2], in test [3], in test [4] and in test [5] was “inactive” throughout.

With `CC(Cl)(Cl)Cl`, the Potency result in test [1], in test [2], in test [3], in test [4] and in test [5] was “inactive” in each case.

As for `O=C1C2CC=CCC2C(=O)N1SC(Cl)(Cl)Cl` (stereo not given), the Potency entry in test [1] and in test [5] was “inactive” each time. Moreover, the Potency result in test [2] was “inactive and 24.1 µM (active)”; in test [3] it was “inactive and 26.9 µM (active)”; in test [4] it was “inactive and 5.36 µM (active)”.

`CN=CNc1ccc(C)cc1C`: the Potency entry in test [1], in test [2], in test [3], in test [4] and in test [5] was “inactive” in each case.

Take `Cl/C=C/CCl`: the Potency result in test [1], in test [2], in test [3], in test [4] and in test [5] was “inactive” each time.

Regarding `C=CCCC#N`, the Potency result in test [1], in test [2], in test [3], in test [4] and in test [5] was “inactive” each time.

As to `CCC1(c2cccc(O)c2)CCCCN(C)C1` (stereo not given), the Potency result in test [1], in test [2], in test [3], in test [4] and in test [5] was “inactive” each time.

In the case of `CCOC(=O)NC(C)(C)Cc1ccc(Cl)cc1`, the Potency entry in test [1], in test [2], in test [3], in test [4] and in test [5] was “inactive” each time.
